Experimental data reported in PubChem BioAssay (NCATS).
Where “and” joins values, the source holds several entries; their conditions need not be identical. Equal entries are not always repeated. A number with no mark means an inactive call. Records with an inconclusive call do not appear. Where a call stands in place of a potency, no number is given. Calls of active or inactive are those of the source. Unless noted, the call rests on the fitted dose curve; in most records, active means well fitted curve in the direction sought with a large enough effect; inconclusive means small, poorly fitted or top-dose-only effect, or another doubt; inactive means no such curve, though single readings can be large; an effect the other way counts as inactive or inconclusive.

Key:
JEG-3 = experiment: Primary qHTS to identify gynecologic anti-cancer compounds using libraries of approved drugs and bioactive compounds (AID 1345084); conditions: Gynecologic cancer cell panel viability, ATPlite luminescence, 48 h; series mostly up to 57.5 µM; further: nearly all actives have a fitted effect of over 55% in size
Summary of the method: (§1)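 In this quantitative HTS, cell killing is estimated from loss of ATP-dependent luciferase light. Cells see five compound concentrations over a 48 h exposure.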

OV90 = experiment: as above; conditions: Gynecologic cancer cell panel viability, ATPlite luminescence, 48 h; series mostly up to 57.5 µM
Summary of the method: as §1

PA-1 = experiment: as above; conditions: Gynecologic cancer cell panel viability, ATPlite luminescence, 48 h; series mostly up to 57.5 µM
Summary of the method: as §1

Tov-21-G = experiment: as above; conditions: Gynecologic cancer cell panel viability, ATPlite luminescence, 48 h; series mostly up to 57.5 µM
Summary of the method: as §1

Tov112D = experiment: as above; conditions: Gynecologic cancer cell panel viability, ATPlite luminescence, 48 h; series mostly up to 57.5 µM
Summary of the method: as §1

[1] = Drug repurposing screens with cells derived from glioblastoma tumor samples (AID 1345199); conditions: GBM patient neurospheres viability, ATP luminescence, 48 h; further: nearly all actives have a fitted effect of over 40% in size; further: potency means the concentration at half of the fitted maximal effect
Summary of the method: (§2)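 Four patient lines of CD133+ GBM neurospheres were screened at several concentrations; hits were retested in those lines plus three slower-growing GBM lines, using 48-hour treatment and ATP-based viability.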

astro = experiment: as above; conditions: viability, ATP luminescence, 48 h; series mostly up to 45.9 µM
Summary of the method: as §2

SKOV3 = experiment: Primary qHTS to identify gynecologic anti-cancer compounds using libraries of approved drugs and bioactive compounds (AID 1345084); conditions: Gynecologic cancer cell panel viability, ATPlite luminescence, 48 h; series mostly up to 57.5 µM; further: nearly all actives have a fitted effect of over 55% in size
Summary of the method: as §1

[2] = biological target: Nuclear receptor subfamily 1 group I member 2 (Rattus norvegicus) (UniProt Q9R1A7); experiment: qHTS assay for small molecule activators of the rat pregnane X receptor (rPXR) signaling pathway (AID 651751; call rule not given here); conditions: rPXR reporter cells, luciferase (One-Glo), 24 h
Sequence of Nuclear receptor subfamily 1 group I member 2 (Rattus norvegicus) (Q9R1A7 whole entry, looked up): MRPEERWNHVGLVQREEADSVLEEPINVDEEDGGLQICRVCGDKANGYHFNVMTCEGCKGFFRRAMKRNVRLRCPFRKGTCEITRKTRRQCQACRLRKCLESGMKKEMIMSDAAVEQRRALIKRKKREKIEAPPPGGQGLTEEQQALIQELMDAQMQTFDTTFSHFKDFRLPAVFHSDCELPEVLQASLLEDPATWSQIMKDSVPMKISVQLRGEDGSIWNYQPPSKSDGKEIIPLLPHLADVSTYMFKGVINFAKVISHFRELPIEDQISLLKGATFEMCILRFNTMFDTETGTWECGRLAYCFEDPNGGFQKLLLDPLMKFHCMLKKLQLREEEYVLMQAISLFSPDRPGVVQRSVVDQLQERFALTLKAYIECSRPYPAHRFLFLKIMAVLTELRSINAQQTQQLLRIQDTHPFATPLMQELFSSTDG

[3] = at 45.9 µM (top of the series), tumour line B
[4] = at 45.9 µM (top of the series), tumour line D
[5] = at 46 µM (top of the series), tumour line A
[6] = at 46.1 µM (top of the series), tumour line C
[7] = at 20 µM (top of the series), tumour line C
[8] = at 21.2 µM (top of the series), tumour line B
[9] = at 21.2 µM (top of the series), tumour line D
[10] = at 21.3 µM (top of the series), tumour line A

Compound | outcome (JEG-3) | Potency (OV90) | outcome (PA-1) | outcome (Tov-21-G) | outcome (Tov112D) | activity, negative = cell killing [1, 3] | activity, negative = cell killing [1, 4] | activity, negative = cell killing [1, 5] | activity, negative = cell killing [1, 6] | outcome (astro) | outcome (SKOV3) | max response [2] | Potency ([1]; tumour line A) | Potency ([1]; tumour line C) | activity, negative = cell killing [1, 7] | activity, negative = cell killing [1, 8] | activity, negative = cell killing [1, 9] | activity, negative = cell killing [1, 10]
C/C=C1\[C@H]2C=C(C)C[C@]1(N)c1ccc(=O)[nH]c1C2 | inactive | inactive | inactive | inactive | inactive | -6.65% | -6.44% | -18.8% | 3.14% | inactive |  |  |  |  |  |  |  | 
CC[N+](CC)(CC(=O)Nc1c(C)cccc1C)Cc1ccccc1 | inactive | inactive | inactive | inactive | inactive | -20.4% | -18.5% |  | -28% | inactive | inactive | 0.531% |  |  |  |  |  | 
CCCCCOC(=O)Nc1nc(=O)n([C@@H]2O[C@H](C)[C@@H](O)[C@H]2O)cc1F | inactive | inactive | inactive | inactive | inactive | 3.4% | -3.99% | -16.9% | 7.27% | inactive |  |  |  |  |  |  |  | 
Cc1cc(C)nc(NS(=O)(=O)c2ccc(N)cc2)n1 | inactive | inactive | inactive | inactive | inactive | -8.37% |  | -19.9% | -16.8% | inactive | inactive | 4.51% and 0.319% |  |  |  |  |  | 
O=C(O)CCCCC1CCSS1 (stereo unspecified) | inactive | inactive | inactive | inactive | inactive | -9.35% | -12.2% |  | -7.1% | inactive | inactive | -15% and -8.97% |  |  |  |  |  | 
O=C(O)Cn1c(C(=O)Nc2nc(-c3ccccc3Cl)cs2)cc2ccccc21 | inactive | inactive | inactive | inactive | inactive | -16.8% | -18.1% | -41.5% |  |  |  |  |  |  |  |  |  | 
OCc1ccc(Cl)cc1Cl | inactive | inactive | inactive | inactive | inactive | -6.96% | -3.9% | -3.28% | 6.97% | inactive |  |  |  |  |  |  |  | 
CC1CCN(CCCC(=O)c2ccc(F)cc2)CC1 | inactive | inactive | inactive | inactive | inactive | -15.8% |  |  |  | inactive | inactive |  | 10 µM (active) |  |  |  |  | 
O=C(O)Cc1cn(-c2ccccc2)nc1-c1ccc(Cl)cc1 | inactive | inactive | inactive | inactive | inactive | -17.9% | -13.4% |  | -18.4% | inactive | inactive |  |  |  |  |  |  | 
O=C(O)C(S)C(S)C(=O)O (stereo unspecified) | inactive | inactive | inactive | inactive | inactive |  |  |  |  | inactive | inactive |  |  |  |  |  |  | 
O[C@@H]1CO[C@H]2[C@@H]1OC[C@@H]2O | inactive | inactive | inactive | inactive | inactive | -8.03% | 1.68% |  | -10.9% | inactive | inactive |  |  |  |  |  |  | 
CCCOC(=O)c1ccc(N)cc1 | inactive | inactive | inactive | inactive | inactive |  | -16.4% |  |  | inactive | inactive |  |  | 25.9 µM (active) |  |  |  | 
CC[C@H](C)[C@H](N)C(=O)O | inactive | inactive | inactive | inactive | inactive | -7% | 0.894% |  | 2.32% | inactive | inactive |  |  |  |  |  |  | 
Cc1c(Cn2ccnc2)c2ccccc2n1CCC(=O)O | inactive | inactive | inactive | inactive | inactive | 1.3% | -4.06% | -28% | -6.27% | inactive |  |  |  |  |  |  |  | 
O=C1c2cccc(O)c2C(=O)c2c(O)cccc21 | inactive | inactive | inactive | inactive | inactive |  |  |  | -4.97% | inactive | inactive | 4.48% | 11.2 µM (active) |  |  |  |  | 
c1ccc2[nH]ccc2c1 | inactive | inactive | inactive | inactive | inactive | -8.88% |  | -21.8% | 0.178% | inactive | inactive |  |  |  |  |  |  | 
CCOC(=O)OC(C)OC(=O)[C@@H]1N2C(=O)[C@@H](NC(=O)[C@H](N)c3ccccc3)[C@H]2SC1(C)C (stereo partly specified) | inactive | inactive | inactive | inactive | inactive |  |  |  |  | inactive | inactive |  |  |  | 7.44% | -8.91% | -1.55% | 
CC(=O)Nc1cccc(O)c1 | inactive | inactive | inactive | inactive | inactive | -7.47% | -9.18% |  | -17.1% | inactive | inactive | -4.25% |  |  |  |  |  | 
CCCCCCCC(=O)OCC(COC(=O)CCCCCCC)OC(=O)CCCCCCC | inactive | inactive | inactive | inactive | inactive | -10.1% | -25.3% |  | -9.12% | inactive | inactive | -0.801% |  |  |  |  |  | 
Cc1cccc(C)c1NC(=O)CC12CCCN1CCC2 | inactive | inactive | inactive | inactive | inactive | -10.6% | -15.8% |  |  | inactive | inactive |  |  |  |  |  |  | 

Compound | outcome (JEG-3) | Potency (OV90) | outcome (PA-1) | outcome (Tov-21-G) | outcome (Tov112D) | activity, negative = cell killing [1, 3] | activity, negative = cell killing [1, 4] | activity, negative = cell killing [1, 5] | activity, negative = cell killing [1, 6] | outcome (astro) | outcome (SKOV3) | max response [2] | Potency ([1]; tumour line A) | Potency ([1]; tumour line C) | activity, negative = cell killing [1, 7] | activity, negative = cell killing [1, 8] | activity, negative = cell killing [1, 9] | activity, negative = cell killing [1, 10]
Cc1c(NC(=O)c2cccnc2)c(=O)n(-c2ccccc2)n1C | inactive | inactive | inactive | inactive | inactive |  |  |  |  | inactive |  |  |  |  | -4.61% | 2.25% | 12.3% | -13.1%
COc1ccc(C(=O)NCc2ccc(OCCN(C)C)cc2)cc1OC | inactive | inactive | inactive | inactive | inactive | -21.3% | -4.36% |  |  | inactive | inactive |  |  |  |  |  |  | 
CN(C/C=C/C#CC(C)(C)C)Cc1cccc2ccccc12 | inactive | inactive | inactive | inactive | inactive |  |  |  | -0.19% | inactive | inactive |  | 20 µM (active) |  |  |  |  | 
C=CCN1C[C@H](C(=O)N(CCCN(C)C)C(=O)NCC)C[C@@H]2c3cccc4[nH]cc(c34)C[C@H]21 | inactive | inactive | inactive | inactive | inactive | -13.1% |  |  |  | inactive | inactive |  |  |  |  |  |  | 
CC(=O)N1C[C@H](O)C[C@H]1C(=O)O | inactive | inactive | inactive | inactive | inactive | -12.7% | 12.1% | -19.6% | -5.75% | inactive |  |  |  |  |  |  |  | 
Cc1cccc(C(=O)O)c1O | inactive | inactive | inactive |  | inactive | -1.64% | -5.93% | -19.5% | -18.8% | inactive | inactive |  |  |  |  |  |  | 
CC(=O)OCC(=O)[C@@]1(O)CC[C@H]2[C@@H]3CCC4=CC(=O)C=C[C@]4(C)[C@@]3(F)[C@@H](O)C[C@@]21C | inactive | inactive | inactive | inactive | inactive |  |  |  |  | inactive |  |  |  |  | 11.3% | 1.05% | -1.44% | -7.16%
COc1ccc(O)cc1 | inactive | inactive | inactive | inactive | inactive | -15% | -17.8% |  | -24.9% | inactive | inactive | -3% |  |  |  |  |  | 
O=C1CC[C@@H](C(=O)O)N1 | inactive | inactive | inactive | inactive | inactive | -10.6% | -16.2% |  | 1.94% | inactive | inactive |  |  |  |  |  |  | 
Cc1ccc2c(c1)c1c3n2CCNC3CCC1 (stereo unspecified) | inactive | inactive | inactive | inactive | inactive |  |  |  |  |  |  |  |  |  |  |  |  | 
Cc1cc(NC(=O)C2=C(O)c3ccccc3S(=O)(=O)N2C)no1 | inactive | inactive | inactive | inactive | inactive | -5.07% | -8.1% |  | -15.1% | inactive | inactive |  |  |  |  |  |  | 
O=C(O)Cc1ccc(CCNS(=O)(=O)c2ccc(Cl)cc2)cc1 | inactive | inactive | inactive | inactive | inactive | -9.63% | -6.01% |  |  | inactive | inactive |  |  |  |  |  |  | 
Nc1ncnc2c1ncn2[C@@H]1O[C@H](COP(=O)(O)O)[C@@H](O)[C@H]1O | inactive | inactive | inactive | inactive | inactive | 4.49% | 20.2% | -19.3% | -13.6% | inactive |  |  |  |  |  |  |  | 
CC(=O)[C@@]1(O)CC[C@H]2[C@@H]3C[C@H](C)C4=CC(=O)C=C[C@]4(C)[C@@]3(F)[C@@H](O)C[C@@]21C | inactive | inactive | inactive | inactive | inactive |  |  |  |  | inactive |  |  |  |  | -10.6% | 4.4% | -1.22% | 13.1%
CC1(c2ccccc2)OC(C(=O)O)=CC1=O (stereo unspecified) | inactive | inactive |  | inactive | inactive | -1.24% | -9.61% |  | -15.9% | inactive | inactive |  |  |  |  |  |  | 
C1CCN2C[C@@H]3C[C@@H](CN4CCCC[C@@H]34)[C@H]2C1 | inactive |  | inactive | inactive | inactive |  |  |  |  | inactive | inactive |  |  |  | 4.02% | -1.82% | -18% | -22%
CC[N+](C)(CC)CCOC(=O)C1c2ccccc2Oc2ccccc21 | inactive | inactive | inactive | inactive | inactive | -11.7% | 10.5% | -6.39% | -9.49% | inactive |  |  |  |  |  |  |  | 
Cc1cc(=O)[nH]c(=S)[nH]1 | inactive | inactive | inactive | inactive | inactive | -11.2% | 2.62% |  | -26.3% | inactive |  | -6.87% |  |  |  |  |  | 
CCN1CC(CCN2CCOCC2)C(c2ccccc2)(c2ccccc2)C1=O (stereo unspecified) | inactive | inactive | inactive | inactive | inactive | -13.3% | -11.4% |  | -23.7% | inactive |  |  |  |  |  |  |  | 
